tim10-1 inh = inhibits growth of tim10-1 mutant yeast | actives 2.2% (n = 330,000) | inhibition, % at 20 µM | S. cerevisiae tim10-1 ts strain growth, BacTiter-Glo, 24 h;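 active = inhibition of at least 40%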;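 also: mutant grown at 25 °C; 0% = DMSO wells with yeast and 100% = wells holding no yeast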
PfHsp90 set2 = reduces growth (ATP signal) of yeast expressing P. falciparum Hsp90. S. cerevisiae expressing PfHsp90, BacTiter-Glo ATP, 48 h; yeast lacking PDR1 and PDR3 efflux regulators. inhibition, % at 9.4 µM. actives 0.32% (n = 310,000);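 active = every replicate shows inhibition above about 80%, whatever the replicate mean, limit read from the data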;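 also: 0% = DMSO neutral controls and 100% = 20 µM radicicol positive controls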
tim23-1 inh = tim23-1 yeast growth inhibition; AID 463212; actives 1.3% (n = 330,000); S. cerevisiae tim23-1 growth, BacTiter-Glo luminescence, 24 h; inhibition, % at 20 µM;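 active = growth inhibition of the mutant yeast at or above 50%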;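 also: temperature-sensitive mutant grown at 25 °C; plate controls were DMSO-treated mutant yeast for no effect and medium wells lacking yeast for full effect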
NLRP3 yeast inh = inhibitors of NALP3 inflammasome in yeast | Yeast reconstituted NLRP3/ASC/caspase-1, beta-gal luminescence, 24 h | actives 0.39% (n = 330,000) | inhibition, % at 10 µM;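 active = inhibition of 50% or more; inactive = inhibition below 50%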;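 also: plate controls were induced DMSO wells for no effect and uninduced yeast grown without galactose for full effect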
TIM10 inh = TIM10 yeast growth inhibition | AID 463195 | S. cerevisiae TIM10 strain growth, BacTiter-Glo luminescence, 24 h | actives 1.4% (n = 330,000) | inhibition, % at 10 µM;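 active = inhibition of 40% or more at the single tested concentration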;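 also: wild-type TIM10 isogenic control strain grown at permissive 25 °C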
tim10-1 conf = confirmation of tim10-1 mutant yeast growth inhibitors. shares compounds with tim10-1 inh. S. cerevisiae tim10-1 ts strain growth, BacTiter-Glo, 24 h. inhibition, % at 20 µM. actives 56% (n = 7,400). AID 463213;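 active = inhibition of yeast growth at or above a set limit in either of two repeat tests at 20 µM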;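 also: tim10-1 mutant grown at permissive 25 °C to find synthetic lethal compounds; 0% = DMSO yeast wells and 100% = medium wells without yeast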
tim10 confirm = TIM10 yeast growth inhibition, confirmed; shares compounds with TIM10 inh; S. cerevisiae tim10 strain growth, BacTiter-Glo luminescence, 24 h; inhibition, % at 10 µM; actives 63% (n = 4,600); AID 463215;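 active = inhibition of yeast growth at or above a set limit in either of two replicates at 10 µM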;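 also: this counterscreen used the strain with wild-type TIM10; 0% = yeast with DMSO and 100% = medium wells lacking yeast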
tim23-1 conf = confirmation of tim23-1 mutant yeast growth inhibitors | S. cerevisiae tim23-1 growth, BacTiter-Glo luminescence, 24 h | actives 83% (n = 4,400) | inhibition, % at 20 µM | AID 463218 | shares compounds with tim23-1 inh;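 active = inhibition above about 39% in either of two replicate wells at 20 µM, limit read from the data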;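 also: temperature-sensitive tim23-1 mutant grown at 25 °C; 0% = DMSO wells with yeast and 100% = medium wells without yeast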
* hit, by the source's call; · = no result given. Most compounds without a hit are left out; they make up all but 3.7% or so of the library.

SMILES	tim10-1 inh	PfHsp90 set2	tim23-1 inh	NLRP3 yeast inh	TIM10 inh	tim10-1 conf	tim10 confirm	tim23-1 conf
O=C(Nc1cccc(S(=O)(=O)N2CCCCC2)c1)c1ccc2ncsc2c1	12.6	2.1	37.6	8.1	5.2	·	·	·
CSc1cccc(NC(=S)N2CCCN(Cc3ccccc3F)C2)c1	9.0	-29.2	1.4	-1.1	-17.6	·	·	·
OC1CCN(c2c3c(nc4cc(-c5cccc(F)c5)nn24)CCCC3)CC1	40.9*	6.2	50.5*	6.8	14.5	19.4	·	34.9
COc1ccc2c(c1)C(c1cccs1)=NNC(c1ccncc1)=N2	-13.3	9.0	28.1	24.8	13.8	·	·	·
S=C(NCC1CCCO1)N1CCN(c2nc(-c3ccc(Cl)cc3)cs2)CC1 (stereo unspecified)	51.4*	-45.9	50.3*	19.1	40.2*	38.9*	42.5*	52.5*
COc1ccc2cc(/C=C/C(=O)c3ccco3)c(Cl)nc2c1	44.7*	·	52.3*	19.8	46.0*	37.5*	15.7	47.6*
COc1cccc(NC(=O)COC(=O)c2ccccc2SCC(=O)N2CCCC2)c1	-15.3	7.5	12.6	17.8	4.1	·	·	·
CC(C)N=C1NN=C(c2cccs2)CS1	-11.4	-20.4	15.8	5.5	11.3	·	·	·
COc1ccc(C2=NN(C3=NN=C(N)Cc4ncnn43)C(O)(C(F)(F)F)C2)cc1 (stereo unspecified)	-8.6	8.3	13.7	17.7	10.4	·	·	·
O=C(Nc1nnc(Cc2ccccc2)s1)c1ccco1	50.3*	-11.4	54.2*	21.3	33.8	29.2*	·	42.7*
O=C(Nc1ccc(Cl)cc1)c1ccc2ncsc2c1	3.2	-25.7	-2.7	3.5	8.6	·	·	·
O=C(Oc1cccc2ccccc12)c1ccccc1	·	-7.4	·	·	·	·	·	·
S=C(Nc1ccc2nsnc2c1)NC1CCCCC1	52.8*	-8.2	53.3*	9.0	53.9*	33.2*	22.1	56.5*
CC(=O)n1c2c(c3ccccc31)OC(N)=C(C#N)C2c1ccc(C(C)C)cc1 (stereo unspecified)	42.0*	13.0	55.3*	14.0	35.4	36.6*	·	52.2*
CCOc1ccc(OCC)c(S(=O)(=O)n2ccnc2C)c1	-21.6	0.4	-81.8	15.7	-48.8	·	·	·
FC(F)(F)c1ccccc1/C=N/n1c(C2CCCCC2)n[nH]c1=S	48.4*	-196.4	50.8*	8.8	32.9	33.0*	·	51.1*
O=C(Oc1cccc2c(O)cccc12)c1ccccc1	46.6*	·	79.0*	20.2	-4.7	15.6	·	50.1*
CCc1c(C)nc(Nc2nc(C)c3ccc(OC)cc3n2)[nH]c1=O	30.8	5.5	42.2	7.4	30.9	·	·	·
O=C(O)c1ccccc1/C=N/n1c(C2CCCCC2)n[nH]c1=S	-7.0	-22.5	-3.1	9.6	9.0	·	·	·
O=[N+]([O-])c1ccc(CNc2ccc(Cl)cc2)s1	56.8*	-8.0	60.6*	30.6	56.3*	54.5*	64.8*	68.4*
CC(NC(=O)COC(=O)c1ccc([N+](=O)[O-])s1)c1ccccc1 (stereo unspecified)	18.1	3.7	10.3	13.2	20.4	·	·	·
COC(=O)[C@@H]1[C@@H](C#N)C2(c3ccccc3-c3ccccc32)N(c2ccc(Cl)cc2)N1C#N	49.8*	100.1*	57.8*	6.1	43.6*	36.2*	-3.5	63.3*
Cc1c(C)n(CC(O)CN2C(=O)c3ccccc3S2(=O)=O)c2ccccc12 (stereo unspecified)	65.6*	-10.8	74.3*	-3.4	42.7*	64.8*	49.0*	88.8*
O=C1CCCCC1C(Nc1ccc(Br)cc1)c1ccccc1 (stereo unspecified)	40.7*	-12.8	53.3*	33.6	29.4	31.8*	·	47.5*
C=CCOc1ccc2c(c1)c(=O)cc(C(=O)O)n2CC	3.4	5.1	10.4	13.0	8.8	·	·	·
SMILES	tim10-1 inh	PfHsp90 set2	tim23-1 inh	NLRP3 yeast inh	TIM10 inh	tim10-1 conf	tim10 confirm	tim23-1 conf
O=C(CSc1c[nH]c2ccccc12)N1CCCc2ccccc21	24.6	-9.6	30.8	31.2	7.3	·	·	·
CC(=O)c1ccc(OCC(O)CNCc2ccc3c(c2)OCO3)cc1 (stereo unspecified)	0.5	8.8	-15.9	-6.5	-4.4	·	·	·
CCCN1C(=O)/C(=C2\SC(N3CCCCC3)=NC2=O)c2ccccc21	41.9*	8.9	50.3*	22.2	29.9	31.8*	·	47.8*
CCC(=O)N(Cc1cc(=O)[nH]c2ccccc12)C1CCCCC1	10.1	·	6.5	6.9	8.4	·	·	·
CCOC(=O)CNc1c(-c2ccccc2)nc2ccc(Cl)cn12	40.4*	73.4	51.3*	17.8	40.3*	32.8*	2.5	51.0*
Cc1c(C(=O)NCCN2CCOCC2)oc2ccc(Br)cc12	0.7	-10.5	9.8	26.7	13.1	·	·	·
Cc1cccc(/C=N/NC(=O)c2ccc3c(c2)OCCO3)c1O	49.7*	19.0	62.6*	39.2	65.2*	45.8*	68.3*	75.9*
Cc1ccccc1NC(=S)NCCC(c1ccccc1)c1ccccc1	17.6	22.8	22.2	25.6	16.6	·	·	·
CCCC(=O)Nc1ccc(Sc2ccc([N+](=O)[O-])cc2)cc1	42.5*	3.8	51.3*	30.2	54.5*	25.2	41.2*	43.0*
O=C(O)C1Nc2c(Cl)cc(Cl)c(Cl)c2C2C=CCC12 (stereo unspecified)	·	-45.7	·	·	·	·	·	·
Oc1c(Br)cc(C2N=C(c3ccccc3)NO2)cc1Br (stereo unspecified)	43.7*	-3.5	67.2*	7.5	33.4	57.6*	·	68.4*
CC/C(=N\NC(=S)Nc1ccc(OC)cc1)c1ccc(OC(F)F)cc1	53.7*	-19.3	52.8*	24.8	34.0	46.5*	·	43.4*
CC(C)NC(=O)CSCc1c(F)cccc1Cl	13.1	·	13.8	18.2	-12.2	·	·	·
Cc1ccc(C(=O)NC(C#N)=C(Cl)Cl)cc1	50.6*	·	68.5*	17.8	45.2*	40.9*	29.8	62.4*
O=[N+]([O-])c1ccc(O)c(/C=N/Nc2ccccc2Cl)c1	19.1	-6.1	14.5	7.2	3.2	·	·	·
S=C(NCc1ccco1)N1CCN(Cc2ccc(Cl)cc2Cl)CC1	50.9*	-8.5	70.3*	22.8	47.6*	53.5*	43.0*	61.5*
Cc1cc(NC(=O)Nc2cccc(Cl)c2)n(-c2ccccn2)n1	53.8*	-2.9	69.8*	29.1	29.2	41.1*	·	76.2*
Cc1cc(O)c(C(=O)/C=C/c2cccc([N+](=O)[O-])c2)c(=O)o1	11.7	-6.4	8.8	19.5	14.5	·	·	·
CN(C)C=Nc1ncc2c3ccccc3n(Cc3ccccc3)c2c1C#N	11.5	-12.0	3.2	10.4	5.5	·	·	·

From PubChem
